According to PubChem BioAssay (NCI):
“And” between values parts separate entries of the source, which are not always exact repeats. Equal values may be shown once. This is part of a sample that, as a whole, favours compounds with a hit. Of some 83,000 tested, about 20% had one in any assay.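 96-well plates, one dose, 48 hours. Percent growth reported; active if below 10.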 The source made the active and inactive calls.

Experiments:
Assay in all cases: NCI-60 one-dose screen, 48 h (100 = growth as untreated, 0 = no growth, -100 = all killed)
NCI-H23 lung = test system: NCI-H23 lung
NCI-H322M lung = test system: NCI-H322M lung
HOP-62 NSCLC = test system: HOP-62 NSCLC
NCI-H460 lung = test system: NCI-H460 lung
HOP-92 NSCLC = test system: HOP-92 NSCLC
NCI-H522 lung = test system: NCI-H522 lung
786-0 renal = test system: 786-0 renal
COLO 205 colon = test system: COLO 205 colon
DU-145 prostate = test system: DU-145 prostate
K-562 leukemia = test system: K-562 leukemia
MALME-3M melanoma = test system: MALME-3M melanoma
MDA-MB-231 breast = test system: MDA-MB-231 breast
RXF 393 renal = test system: RXF 393 renal
SF-268 CNS = test system: SF-268 CNS
SF-295 CNS = test system: SF-295 CNS
SF-539 CNS = test system: SF-539 CNS
UACC-257 melanoma = test system: UACC-257 melanoma
M14 melanoma = details: 10 µM unless noted
NCI-H226 lung = details: 10 µM

Measured: growth

CC1CCC2(C(=O)O)CCC3(C)C(=CCC4C5(C)CC(O)C(O)C(C)(CO)C5C(O)CC43C)C2C1C (centres undefined)
inactive: NCI-H23 lung; 10 µM 94.6% | NCI-H322M lung; 10 µM 98.7% | HOP-62 NSCLC; 10 µM 111% | NCI-H460 lung; 10 µM 111% | HOP-92 NSCLC; 10 µM 79% | NCI-H522 lung; 10 µM 87.9% | 786-0 renal; 10 µM 110% | COLO 205 colon; 10 µM 112% | DU-145 prostate; 10 µM 110% | K-562 leukemia; 10 µM 106% | MALME-3M melanoma; 10 µM 103% | MDA-MB-231 breast; 10 µM 107% | RXF 393 renal; 10 µM 26.2% | SF-268 CNS; 10 µM 111% | SF-295 CNS; 10 µM 112% | SF-539 CNS; 10 µM 99.6% | UACC-257 melanoma; 10 µM 93.7% | M14 melanoma 53.9%

COc1ccc(C(C#N)=C2C=CC(=NO)C=C2)cc1
active: NCI-H226 lung -14.3% | NCI-H522 lung; 10 µM -24.7%
inactive: NCI-H23 lung; 10 µM 94.9% | NCI-H322M lung; 10 µM 94.3% | HOP-62 NSCLC; 10 µM 47.7% | NCI-H460 lung; 10 µM 65.8% | HOP-92 NSCLC; 10 µM 137% | 786-0 renal; 10 µM 34.9% | COLO 205 colon; 10 µM 127% | DU-145 prostate; 10 µM 72.4% | K-562 leukemia; 10 µM 46.6% | MALME-3M melanoma; 10 µM 103% | MDA-MB-231 breast; 10 µM 96.3% | RXF 393 renal; 10 µM 113% | SF-268 CNS; 10 µM 80.9% | SF-295 CNS; 10 µM 106% | SF-539 CNS; 10 µM 79% | UACC-257 melanoma; 10 µM 58.1% | M14 melanoma 79.1%

N#C/C(=C/N1C(=O)/C(=C/c2ccc([N+](=O)[O-])cc2)SC1=S)c1nc2ccccc2s1
inactive: NCI-H23 lung; 10 µM 89.1% | NCI-H322M lung; 10 µM 88.1% | HOP-62 NSCLC; 10 µM 82.4% | NCI-H460 lung; 10 µM 90.3% | HOP-92 NSCLC; 10 µM 66.8% | NCI-H522 lung; 10 µM 78.7% | 786-0 renal; 10 µM 94.8% | COLO 205 colon; 10 µM 90.3% | DU-145 prostate; 10 µM 104% | K-562 leukemia; 10 µM 77.5% | MALME-3M melanoma; 10 µM 111% | MDA-MB-231 breast; 10 µM 73.6% | RXF 393 renal; 10 µM 96.8% | SF-268 CNS; 10 µM 95% | SF-295 CNS; 10 µM 86.8% | SF-539 CNS; 10 µM 91.9% | UACC-257 melanoma; 10 µM 96.5% | M14 melanoma 94.6%

Cn1c2nc3ccccc3c-2nc2ccccc21
inactive: NCI-H23 lung; 10 µM 94.1% and 91.3% | NCI-H322M lung; 10 µM 99.7% and 88.7% | HOP-62 NSCLC; 10 µM 80.5% and 85.1% | NCI-H460 lung; 10 µM 86.9% and 86.5% | HOP-92 NSCLC; 10 µM 77.6% and 79.1% | NCI-H522 lung; 10 µM 102% and 87.8% | 786-0 renal; 10 µM 96.6% and 94.4% | COLO 205 colon; 10 µM 86.7% and 83.9% | DU-145 prostate; 10 µM 94.4% and 95.7% | K-562 leukemia; 10 µM 121% and 94.7% | MALME-3M melanoma; 10 µM 116% and 115% | MDA-MB-231 breast; 10 µM 79.9% and 83.8% | RXF 393 renal; 10 µM 91% and 90.7% | SF-268 CNS; 10 µM 97% and 97.7% | SF-295 CNS; 10 µM 96.8% and 107% | SF-539 CNS; 10 µM 92.2% and 77.2% | UACC-257 melanoma; 10 µM 108% and 94.5% | M14 melanoma 108% and 100%

O=S(=O)(c1cc(Cl)ccc1O)c1cc(Cl)ccc1O
inactive: NCI-H23 lung; 10 µM 84.6% | NCI-H322M lung; 10 µM 106% | HOP-62 NSCLC; 10 µM 83.7% | NCI-H460 lung; 10 µM 85.1% | NCI-H522 lung; 10 µM 63.9% | 786-0 renal; 10 µM 86.7% | COLO 205 colon; 10 µM 105% | DU-145 prostate; 10 µM 100% | K-562 leukemia; 10 µM 62.1% | MALME-3M melanoma; 10 µM 95.7% | MDA-MB-231 breast; 10 µM 95.4% | RXF 393 renal; 10 µM 102% | SF-268 CNS; 10 µM 88.2% | SF-295 CNS; 10 µM 85.2% | SF-539 CNS; 10 µM 86.6% | UACC-257 melanoma; 10 µM 35.1% | M14 melanoma 75.8%
active: HOP-92 NSCLC; 10 µM 6.03%

S=P(N1CC1)(N1CC1)N1CC1
active: DU-145 prostate; 100 µM -0.811% | SF-539 CNS; 100 µM -8.76%
inactive: NCI-H23 lung; 10 µM 100% and 73.4% | NCI-H23 lung; 100 µM 33% | NCI-H322M lung; 10 µM 102% and 98.2% | NCI-H322M lung; 100 µM 89.4% | HOP-62 NSCLC; 10 µM 109% and 36.8% | HOP-62 NSCLC; 100 µM 47.9% | NCI-H460 lung; 10 µM 116% and 40.2% | NCI-H460 lung; 100 µM 26.3% | HOP-92 NSCLC; 10 µM 99.9% | HOP-92 NSCLC; 100 µM 36.1% | NCI-H522 lung; 10 µM 104% and 82.9% | NCI-H522 lung; 100 µM 59.5% | 786-0 renal; 10 µM 100% and 83.6% | 786-0 renal; 100 µM 21.6% | COLO 205 colon; 10 µM 106% and 121% | COLO 205 colon; 100 µM 78.6% | DU-145 prostate; 10 µM 121% and 71.9% | K-562 leukemia; 10 µM 109% and 53.2% | K-562 leukemia; 100 µM 43.4% | MALME-3M melanoma; 10 µM 98.1% and 97.8% | MALME-3M melanoma; 100 µM 82% | MDA-MB-231 breast; 10 µM 100% and 103% | MDA-MB-231 breast; 100 µM 101% | RXF 393 renal; 10 µM 120% and 86% | RXF 393 renal; 100 µM 14.4% | SF-268 CNS; 10 µM 124% and 83.6% | SF-268 CNS; 100 µM 36.5% | SF-295 CNS; 10 µM 104% and 81.7% | SF-295 CNS; 100 µM 14.3% | SF-539 CNS; 10 µM 113% and 94.6% | UACC-257 melanoma; 10 µM 107% and 87.7% | UACC-257 melanoma; 100 µM 37.2% | M14 melanoma 96.2% and 60.4%

NCc1c(O)ccc2ccccc12
inactive: NCI-H23 lung; 10 µM 102% | NCI-H322M lung; 10 µM 96.4% | HOP-62 NSCLC; 10 µM 90.7% | NCI-H460 lung; 10 µM 108% | HOP-92 NSCLC; 10 µM 73% | NCI-H522 lung; 10 µM 95% | 786-0 renal; 10 µM 103% | COLO 205 colon; 10 µM 105% | DU-145 prostate; 10 µM 109% | K-562 leukemia; 10 µM 99.1% | MALME-3M melanoma; 10 µM 96.6% | MDA-MB-231 breast; 10 µM 105% | RXF 393 renal; 10 µM 102% | SF-268 CNS; 10 µM 97.2% | SF-295 CNS; 10 µM 75.5% | SF-539 CNS; 10 µM 92.8% | UACC-257 melanoma; 10 µM 95.6% | M14 melanoma 90.8%
